Pf apPOL block: Pf-apPOL DNA polymerase inhibition. Recombinant Pf-apPOL, molecular beacon fluorescence, 1.5 h. inhibition, % at 10 µM. hit rate 0.25% among 210,000. AID 1794808
mHTT-CaM PPI inh: disrupts binding of mutant huntingtin to calmodulin; AlphaScreen His-mHTT/GST-CaM binding, luminescence; inhibition, % at 15 µM; hit rate 3.6% among 190,000
Of the large screens only hits and unclear results are named; the others gave an inactive call. Only some compounds are listed: those with a hit (about 3.5% of all), similar ones and a draw of the others. Rule as the data show it: active = inhibition above about 50%; inactive = the rest.

O=C1OC(c2cccc(Br)c2)=N/C1=C\c1cccnc1	none
COc1ccccc1C1C(C#N)=C(C(C#N)C#N)NC(O)(C2CC2)C1[n+]1ccc(C)cc1 (configuration not stated)	none
COc1ccccc1CNC(=O)C1CCc2nc(N3CCN(C(C)=O)CC3)sc2C1 (configuration not stated)	none
COc1ccc(-c2noc(C3CCCN3C(=O)CNC(=O)c3ccccc3)n2)cc1 (configuration not stated)	none
CCOc1ccccc1NC(=O)CN(c1ccccc1OC)S(C)(=O)=O	none
Cc1cc(-c2nnc(NC(=O)c3ccc(S(=O)(=O)N(C)C)cc3)o2)c(C)o1	mHTT-CaM PPI inh 58
O=C(CSc1cn(Cc2ccc(Cl)cc2)c2ccccc12)Nc1ccc2c(c1)OCO2	mHTT-CaM PPI inh 64
COc1ccc(/C=C2/N=C(c3ccc(Cl)cc3Cl)OC2=O)c(OC)c1OC	none
CC(=O)NC(c1ccc(Cl)cc1Cl)c1cc(Cl)c2cccnc2c1O (configuration not stated)	mHTT-CaM PPI inh 100
O=C(O)c1ccc2c(c1)C(=O)NC2=O	none
COc1ccc(C=C2Oc3c(ccc4c3CN(Cc3ccco3)CO4)C2=O)c(OC)c1OC	mHTT-CaM PPI inh 66
O=C(NCC(O)(c1ccccc1)C(F)(F)F)c1ccsc1 (configuration not stated)	none
CC1=C(C(=O)Nc2ccccc2)C(c2ccccc2)n2c(s/c(=C\c3ccco3)c2=O)=N1 (configuration not stated)	none
Clc1cc2nc(-c3ccco3)c(-c3ccco3)nc2cc1Cl	mHTT-CaM PPI inh 100
Cc1ccnc(NC(=O)c2ccc(OC(C)C)cc2)c1	none
Cc1n[nH]c(C)c1S(=O)(=O)N1CCc2c(c(-c3nc(-c4ccccc4)no3)nn2C)C1	mHTT-CaM PPI inh 53
O=C1N/C(=C/c2ccc(N3CCCC3)cc2)C(=O)N1Cc1ccc([N+](=O)[O-])cc1	none
COc1cc(C=C2SC(=S)N(c3ccc4c(c3)OCO4)C2=O)cc(OC)c1OC	none
CCCCC1C(=O)N(c2ccccc2)N(c2ccccc2)C1=O	none (no result: mHTT-CaM PPI inh)
COc1ccc(-c2nc3ccc(C)cn3c2NC(=O)C2CCCCC2)cc1	none
Cc1ccc2[nH]c3c(cc(NCCO)c4c(=O)c5ccccc5c(=O)c43)oc2c1	none
COc1ccc(N2CCN(C(=O)c3sc4cccc(F)c4c3OC)CC2)cc1	mHTT-CaM PPI inh 64
Cc1cccc(OCC(=O)Nc2ccc(S(=O)(=O)Nc3ncccn3)cc2)c1C	none
CCc1ccc(NC(=O)c2nnn(CC(=O)Nc3cccc(Cl)c3)c2N)cc1	none
Fc1ccc(CN2CCc3nc(Nc4ccc5c(c4)OCCO5)ncc3C2)c(F)c1	mHTT-CaM PPI inh 58
CCOC(=O)Nc1nc2c(s1)CN(S(=O)(=O)c1ccc(C(F)(F)F)cc1)CC2	none
Cc1ccc(C2CC(c3cccs3)=NN2C(=O)CN(C)C(=O)C2CCC2)cc1 (configuration not stated)	mHTT-CaM PPI inh 51
Cn1ccc2c(cc(C(=O)N3CCCCCC3)n2C)c1=O	none
Cc1ccc(N2C(=O)C3N=NN(c4ccc(C)c(F)c4)C3C2=O)cc1F (configuration not stated)	none
O=C(Cn1nc2n(c(=O)c1=O)CCN2c1ccc(F)cc1)NCC1CCCO1 (configuration not stated)	none
COc1ccc(C2=NN(C(C)=O)C(c3ccc(Cl)cc3)C2)cc1 (configuration not stated)	none (no result: mHTT-CaM PPI inh)
CC1CCN(S(=O)(=O)N2CCCC(C(=O)NC3CCCC3)C2)CC1 (configuration not stated)	none
COc1ccc(O)c(C(=O)CC(=O)c2ccccc2)c1	mHTT-CaM PPI inh 50
C[C@H]1[C@@H](c2ccccc2)Oc2c(Cl)cccc2S(=O)(=O)N1Cc1cccc(Cl)c1	mHTT-CaM PPI inh 59.3
O=C(O)c1ccccc1Nc1cc(N2CCOCC2)c2noc3c2c1C(=O)c1ccccc1-3	none
Cc1nn(-c2ccccc2)nc1C(=O)ON1C(=O)C2C3C=CC(O3)C2C1=O (configuration not stated)	none (no result: mHTT-CaM PPI inh)
COCCN=C1Nc2ccccc2NC12CCCN(C(=O)Cc1ccccc1F)C2 (configuration not stated)	mHTT-CaM PPI inh 99.9
O=C(NCc1ccc(F)cc1)Nc1nnc2ccccn12	none
CN1CCC(N2CCN(C(=O)c3cc4cn(C5CCCC5)cc4s3)CC2)CC1	none
COc1ccc(CC(=O)Nc2nnc(Cc3ccc(F)cc3)o2)cc1	none
Cc1[nH]nc(-c2ccccc2)c1Br	none
Cc1ccc(CNC(=O)N2CCC3(CC2)Nc2cc(F)ccc2-n2cccc23)cc1	mHTT-CaM PPI inh 66
Cc1ccc(-c2csc(NC(=O)C3CCCO3)n2)cc1 (configuration not stated)	none
O=C(Cc1cccc(F)c1)N1CCCC(c2ccnc(Nc3cccc(F)c3)n2)C1 (configuration not stated)	mHTT-CaM PPI inh 73.3
O=C(O)CN1C(=O)C(=O)C(=C(O)c2ccc(Cl)cc2)C1c1ccccc1[N+](=O)[O-] (configuration not stated)	none
OCCn1c(-c2ccc(Cl)cc2)csc1=Nc1ccccc1	mHTT-CaM PPI inh 69
O=C(Nc1cccc(NC(=O)c2ccccc2Cl)c1)c1ccc(-c2ccc([N+](=O)[O-])cc2)o1	none
CCn1ccc2oc(C)c(C(=O)N3CCN(c4cccc(Cl)c4)CC3)c2c1=O	mHTT-CaM PPI inh 94
